# Measurements: PubChem BioAssay AID488815 (Broad Institute, 2010)
# Results with a measured potency or affinity are listed apart. Results filed as inconclusive are left out. Active and inactive are the calls of the source. How the calls were made is not given here.
# Biological target: CAAX prenyl protease 1 (Saccharomyces cerevisiae (strain ATCC 204508 / S288c)) (UniProt P47154)
# Experiment: yeast CAAX protease Ste24 inhibition – biochemical, S. cerevisiae, plate reader, cherry-pick, dose response (AID 488815);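 further: 0% = neutral control wells and -100% = no enzyme wells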
# Conditions: series mostly up to 10 µM; activity change, negative = inhibition: at the top concentration
# CAAX prenyl protease 1 (Saccharomyces cerevisiae (strain ATCC 204508 / S288c)), sequence (P47154 whole entry, looked up): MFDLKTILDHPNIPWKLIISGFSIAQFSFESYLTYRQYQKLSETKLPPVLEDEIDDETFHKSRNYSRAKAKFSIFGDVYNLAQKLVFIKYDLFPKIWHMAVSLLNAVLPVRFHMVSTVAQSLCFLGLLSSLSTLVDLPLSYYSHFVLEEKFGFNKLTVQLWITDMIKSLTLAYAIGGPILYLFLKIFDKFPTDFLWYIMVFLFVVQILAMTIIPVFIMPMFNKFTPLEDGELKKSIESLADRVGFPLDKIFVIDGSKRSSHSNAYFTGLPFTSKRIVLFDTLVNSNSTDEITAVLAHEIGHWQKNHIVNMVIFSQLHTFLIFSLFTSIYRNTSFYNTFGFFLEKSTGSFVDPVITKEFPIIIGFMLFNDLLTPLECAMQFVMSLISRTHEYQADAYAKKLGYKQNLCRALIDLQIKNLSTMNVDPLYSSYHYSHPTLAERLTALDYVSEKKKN
row,SMILES,"activity change, negative = inhibition"
1,Cn1c(CN2CCOCC2)c(C#N)c2ccccc21,36.1% (inactive)
2,CCN(C(=O)COC(=O)c1cc(-c2cccs2)nc2ccccc12)C1CCS(=O)(=O)C1 (stereo not drawn),19.9% (inactive)
3,O=C(C1CCC(=O)N(C2CC2)C1)N1CCN(c2ccccc2Cl)CC1 (stereo not drawn),18.6% (inactive)
4,N#Cc1c(OCC(=O)c2ccccc2)nc2c(c1-c1ccco1)CCc1ccccc1-2,16.6% (inactive)
5,CCCOc1ccccc1C(=O)NCCCC(=O)O,0.511% (inactive)
6,COc1ccc(C(C(=O)NC2CCCCC2)N(C(=O)c2snc(C(N)=O)c2N)c2ccc(OC)cc2OC)cc1 (stereo not drawn),-15% (inactive)
7,CN(C)CC(C)(C)CNC(=S)NCc1ccc2c(c1)OCO2,19.4% (inactive)
8,Cc1nc(N2CCOCC2)c2c(C)c(C(=O)Nc3ccc(C(F)(F)F)cc3)sc2n1,24% (inactive)
9,Clc1cccc(CN2CCc3c([nH]c4ccccc34)C2)c1Cl,13.1% (inactive)
10,COc1ccc2[nH]c(C(=O)NCCCn3ccnc3)cc2c1,40.5% (inactive)
11,O=C1NC2(C=Cc3c(ccc4ccccc34)O2)Oc2ccccc21 (stereo not drawn),2.33% (inactive)
12,Cc1cccc2sc(N(CCN(C)C)C(=O)c3ccc4ccccc4c3)nc12,2.57% (inactive)
13,COc1cccc(C(=O)Nc2nnc(SCC(=O)NC3CCCC3)s2)c1,-14.9% (inactive)
14,CN(C(=O)COC(=O)c1cn(-c2ccccc2)nc1-c1ccccc1)C1CCS(=O)(=O)C1 (stereo not drawn),17.9% (inactive)
15,COc1ccccc1-n1c(-c2ccccc2)c[nH]c1=S,24.9% (inactive)
16,Cc1nc(N2CCOCC2)c2cc(-c3ccccc3)sc2n1,12.8% (inactive)
17,O=C(Nc1ccc(N2CCOCC2)c(Cl)c1)c1cc2ccccc2o1,22.1% (inactive)
18,O=C1CN(S(=O)(=O)c2ccc([N+](=O)[O-])cc2)CC(=O)N1,13.3% (inactive)
